Experimental data reported in PubChem BioAssay (NCATS).
Results filed as inconclusive are left out. Activity calls are given as the source filed them. Unless noted, calls come from the whole dose curve; as a rule, active = well fitted curve in the direction sought with a large enough effect; inconclusive = small, poorly fitted or top-dose-only effect, or another doubt; inactive = no such curve, though single readings can be large; an effect the other way counts as inactive or inconclusive.

Assays:
[1] = target: Cytochrome P450 1A2 (Homo sapiens) (UniProt P05177); assay: p450-cyp1a2 (AID 410; calls by dose curve; note: potency is the fitted concentration of half-maximal effect;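 for activity change, negative = inhibition: -100% = full effect of reference inhibitor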)
Procedure, shortened: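 20nM CYP1A2 with 100uM Luciferin-ME (at Km) in 100mM KPO4; compound preincubated 10 min, NADPH regeneration added, 60 min at room temperature. Luciferin quantified by luminescence after detection reagent; normalized to 57 uM furafylline.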

[2] = qHTS Assay for Lipid Storage Modulators (AID 1519; calls by dose curve; for activity change, negative = inhibition: % is set by controls: 0 for no effect and ±100 for the full control effect); settings: Drosophila S3 cells, BODIPY lipid droplet/cell ratio, laser cytometry, cells loaded with oleic acid; for activity change, negative = inhibition: at 57.5 µM (top of the series)
Procedure, shortened: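 Cells seeded at 5,000 per well were treated with compounds over a concentration series and loaded with oleic acid (400 uM, as added). Lipid droplet fluorescence (488 nm excitation, 500-530 nm channel) was read by laser-scanning cytometry and normalized to 20 uM Triacsin C.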

[3] = target: Ubiquitin carboxyl-terminal hydrolase 1 (Homo sapiens) (UniProt O94782); assay: Inhibitors of USP1/UAF1: Pilot qHTS (AID 504865);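 note: rhodamine fluorescence freed from ubiquitin-rhodamine substrate followed over time; top concentration of the series differs between compounds; % is set by controls: 0 for no effect and ±100 for the full control effect; nearly all actives have a fitted effect of over 35% in size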
Procedure, shortened: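 USP1/UAF1 complex at 1 nM preincubated 15 min at room temperature with compound, then Ub-Rho substrate added at 150 nM final. Fluorescence (480/540 nm) read kinetically in 50 mM HEPES pH 7.8, 0.5 mM EDTA, 1 mM TCEP, 0.1 mg/ml BSA, 0.01% Tween-20.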

[4] = target: DNA dC->dU-editing enzyme APOBEC-3G (Homo sapiens) (UniProt Q9HC16); assay: qHTS for inhibitors of Vif-A3G interactions: Validation (AID 588379); note: 0% is about no effect
Procedure, shortened: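 HeLa cells stably expressing Vif and A3G-eYFP, 700 cells/well, incubated overnight at 37 deg C, then exposed to compound overnight at 37 deg C. Inhibition of Vif-mediated degradation read as increased yellow fluorescence (Ex 488/Em 500-530) by laser-scanning cytometry.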

[5] = tested on: Zika virus NS2B-NS3 protease; assay: Primary screen GU AMC qHTS for Zika virus inhibitors (AID 1347154);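 note: 0% = no-inhibitor control and -100% = no-enzyme control; nearly all actives have a fitted effect of over 70% in size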
Procedure, shortened: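 Unlinked Zika NS2B hydrophilic domain–NS3 protease complex at 25 nM in 10 mM Tris-HCl pH 8.0, 0.01% Tween 20, with an AMC peptide substrate. Fluorescence change (340/450 nm) over 15 min at room temperature, normalized to controls, fitted to 4-parameter Hill.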

[6] = target: Glucocorticoid receptor (Homo sapiens) (UniProt P04150); assay: GR-GFP Redistribution (AID 450;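 active = compounds whose dose series gives a full or clear partial fitted curve of increased nuclear translocation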; note: potency is the fitted concentration of half-maximal effect); settings: U2OS GR-GFP nuclear translocation, laser cytometry, 2 h
[7] = target: Glucocorticoid receptor (Homo sapiens) (UniProt P04150); assay: GR-EFC Redistribution (AID 451; calls by dose curve; note: potency is the fitted concentration of half-maximal effect); settings: CHO-K1 GR-EFC translocation, beta-gal luminescence, 2 h
Procedure, shortened: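 CHO-K1 cells expressing nuclear EA and GR-ED fragments of b-gal; compounds titrated up to 46 uM final, 2 h at 37 C. GR nuclear translocation read as complemented b-gal luminescence after 1 h RT detection.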

[8] = target: Mitogen-activated protein kinase 10 (Mus musculus) (UniProt Q61831); assay: JNK3 AlphaScreen Assay (AID 530; active = well fitted curve in either direction with a large enough effect, not every such curve was filed as active;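 note: kinase came from lysate of stimulated human HepG2 cells; signal reports phosphorylation of biotinylated GST-cJun 1-79 at Ser73 with 10 µM ATP; % is set by controls: 0 for no effect and ±100 for the full control effect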)
Procedure, shortened: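 Pre-activated (IL-1β/TNFα) JNK3 in HepG2 lysates phosphorylates biotin-GST-cJun(1-79), 10 uM ATP; anti-phospho-cJun(Ser73) AlphaScreen read at room temperature, pH 7.6 Tris buffer. Compounds pre-incubated 15 min as titrations.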

[9] = target: Cytochrome P450 2C9 (Homo sapiens) (UniProt P11712); assay: qHTS Assay for Inhibitors and Substrates of Cytochrome P450 2C9 (AID 883); note: % is set by controls: 0 for no effect and ±100 for the full control effect; nearly all actives have a fitted effect of over 60% in size
Procedure, shortened: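 10nM CYP2C9 + 100uM Luciferin-H (=KM), 25mM KPO4; cpd 10 min 37C; NADPH regen, 60 min 37C; stop/detect with P450 Glo-Buffer 20 min; luminescence. Norm. to 57uM sulphaphenazole as full inhibition.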

[10] = target: Cytochrome P450 3A4 (Homo sapiens) (UniProt P08684); assay: qHTS Assay for Activators of Cytochrome P450 3A4 (AID 885); note: nearly all actives have a fitted effect of over 65% in size
Procedure, shortened: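 Quantitative HTS format: compounds preincubated with 20nM human CYP3A4 and Luciferin-PPXE substrate at KM, reaction started by NADPH regeneration, stopped after 60 min, luciferase luminescence read 20 min later.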

[11] = target: Cytochrome P450 2D6 (Homo sapiens) (UniProt P10635); assay: qHTS Assay for Inhibitors and Substrates of Cytochrome P450 2D6 (AID 891); note: potency is the fitted concentration of half-maximal effect; nearly all actives have a fitted effect of over 60% in size
Procedure, shortened: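 Human CYP2D6 (5 nM) with 30 uM Luciferin-ME EGE (at Km) in 100 mM KPO4, compound preincubated 10 min, then NADPH regeneration system for 60 min at room temperature. Luciferin read by luminescence; normalized to 1.43 uM quinidine.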

[12] = target: Cytochrome P450 2C19 (Homo sapiens) (UniProt P33261); assay: qHTS Assay for Inhibitors and Substrates of Cytochrome P450 2C19 (AID 899); note: potency is the fitted concentration of half-maximal effect; nearly all actives have a fitted effect of over 60% in size
Procedure, shortened: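 Luminescent read-out of luciferin formed from Luciferin-H EGE (10uM, equal to KM). Enzyme 5nM in 50mM KPO4; compound added, 10 min at 37C, then NADPH regenerating system for 60 min at 37C. Full inhibition defined by 57uM ketoconazole.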

[13] = target: 3',5'-cyclic-AMP phosphodiesterase 4B (Homo sapiens) (UniProt Q07343); assay: qHTS Assay for Inhibitors of PDE-IV (AID 607; active = well fitted activation curve with a large enough effect in the main read-out, with a control signal flat, not every such curve was filed as active; note: % of control where 0% means no effect)
Procedure, shortened: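 Live HEK293 cells with a modified cyclic nucleotide-gated (CNG) channel report intracellular cAMP via membrane-potential dye fluorescence (ex 535/em 590 nm). Endogenous PDE-IV was targeted. Compounds were tested at up to 22.9 uM final; RO 20-1724 100 uM served as control.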

[14] = target: Cytochrome P450 3A4 (Homo sapiens) (UniProt P08684); assay: qHTS Assay for Inhibitors and Substrates of Cytochrome P450 3A4 (AID 884); note: potency is the fitted concentration of half-maximal effect; nearly all actives have a fitted effect of over 50% in size
Procedure, shortened: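 20 nM human CYP3A4 with 25 uM Luciferin-PPXE (at KM) in 200 mM KPO4, preincubated 10 min with compound; NADPH regeneration started a 60 min RT reaction. Luciferin detected by luminescence, normalized to 57 uM ketoconazole as full inhibition.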

[15] = measured here: cell count channel max response
[16] = measured here: lipid channel max response

Chain of DNA dC->dU-editing enzyme APOBEC-3G (Homo sapiens) (Q9HC16 whole entry, looked up): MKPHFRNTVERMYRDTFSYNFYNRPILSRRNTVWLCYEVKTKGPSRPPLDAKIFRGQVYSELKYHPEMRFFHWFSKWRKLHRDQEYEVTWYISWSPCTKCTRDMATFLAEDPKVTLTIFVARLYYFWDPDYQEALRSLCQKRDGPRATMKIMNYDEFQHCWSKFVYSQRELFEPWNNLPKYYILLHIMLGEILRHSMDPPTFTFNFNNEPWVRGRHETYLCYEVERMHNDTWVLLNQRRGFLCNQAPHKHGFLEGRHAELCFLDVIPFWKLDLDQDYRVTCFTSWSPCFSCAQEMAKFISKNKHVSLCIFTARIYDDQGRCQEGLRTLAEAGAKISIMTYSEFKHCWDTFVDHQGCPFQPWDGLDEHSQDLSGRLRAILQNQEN
Chain of Cytochrome P450 3A4 (Homo sapiens) (P08684 whole entry, looked up): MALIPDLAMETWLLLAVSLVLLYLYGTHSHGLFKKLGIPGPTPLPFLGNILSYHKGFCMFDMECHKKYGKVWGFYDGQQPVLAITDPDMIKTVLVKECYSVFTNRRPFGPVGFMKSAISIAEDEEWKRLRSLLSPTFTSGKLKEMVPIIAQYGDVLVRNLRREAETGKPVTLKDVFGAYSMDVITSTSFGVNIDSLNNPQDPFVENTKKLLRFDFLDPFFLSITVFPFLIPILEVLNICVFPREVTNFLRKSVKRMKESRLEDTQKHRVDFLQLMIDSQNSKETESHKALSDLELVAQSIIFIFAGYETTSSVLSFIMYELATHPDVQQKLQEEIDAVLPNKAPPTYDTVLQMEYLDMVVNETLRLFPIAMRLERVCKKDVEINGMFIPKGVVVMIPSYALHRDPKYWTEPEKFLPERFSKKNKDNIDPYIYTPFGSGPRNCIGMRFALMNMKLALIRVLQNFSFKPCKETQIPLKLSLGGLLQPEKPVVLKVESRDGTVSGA
Chain of Glucocorticoid receptor (Homo sapiens) (P04150 whole entry, looked up, the tested form may be a part): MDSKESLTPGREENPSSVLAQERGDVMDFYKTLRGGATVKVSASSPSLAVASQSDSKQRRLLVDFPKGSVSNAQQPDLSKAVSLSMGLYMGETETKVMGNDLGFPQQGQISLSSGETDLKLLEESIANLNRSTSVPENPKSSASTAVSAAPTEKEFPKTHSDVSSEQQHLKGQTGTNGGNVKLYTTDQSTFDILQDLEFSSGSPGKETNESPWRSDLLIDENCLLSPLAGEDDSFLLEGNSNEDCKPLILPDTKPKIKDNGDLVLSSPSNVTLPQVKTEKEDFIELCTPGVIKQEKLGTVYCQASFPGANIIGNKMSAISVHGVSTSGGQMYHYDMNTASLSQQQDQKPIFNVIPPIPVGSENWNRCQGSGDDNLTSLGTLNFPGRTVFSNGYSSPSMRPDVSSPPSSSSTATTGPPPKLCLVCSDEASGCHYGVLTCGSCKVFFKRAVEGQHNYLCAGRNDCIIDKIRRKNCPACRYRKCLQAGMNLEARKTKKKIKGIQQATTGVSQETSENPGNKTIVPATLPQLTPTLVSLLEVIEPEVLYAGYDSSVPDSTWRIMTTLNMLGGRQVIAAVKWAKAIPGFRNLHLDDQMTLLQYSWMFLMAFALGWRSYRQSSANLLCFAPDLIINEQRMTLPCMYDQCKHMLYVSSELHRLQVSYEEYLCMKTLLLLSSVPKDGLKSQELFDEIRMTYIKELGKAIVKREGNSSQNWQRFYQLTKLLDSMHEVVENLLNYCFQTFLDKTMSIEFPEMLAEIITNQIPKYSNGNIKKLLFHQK
Chain of Cytochrome P450 1A2 (Homo sapiens) (P05177 whole entry, looked up): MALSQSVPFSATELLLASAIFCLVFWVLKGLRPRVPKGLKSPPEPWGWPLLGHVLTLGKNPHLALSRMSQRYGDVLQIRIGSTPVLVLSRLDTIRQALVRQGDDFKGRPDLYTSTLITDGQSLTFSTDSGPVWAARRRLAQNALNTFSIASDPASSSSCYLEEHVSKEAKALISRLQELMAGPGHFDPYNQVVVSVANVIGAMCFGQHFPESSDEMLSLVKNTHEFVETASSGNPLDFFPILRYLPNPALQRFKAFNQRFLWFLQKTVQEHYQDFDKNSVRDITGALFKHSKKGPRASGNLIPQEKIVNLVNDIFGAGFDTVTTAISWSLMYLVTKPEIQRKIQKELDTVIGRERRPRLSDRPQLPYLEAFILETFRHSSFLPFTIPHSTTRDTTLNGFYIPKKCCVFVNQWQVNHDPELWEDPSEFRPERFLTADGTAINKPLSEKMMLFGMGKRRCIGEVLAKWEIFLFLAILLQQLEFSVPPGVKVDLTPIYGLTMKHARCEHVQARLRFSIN
Chain of Ubiquitin carboxyl-terminal hydrolase 1 (Homo sapiens) (O94782 whole entry, looked up): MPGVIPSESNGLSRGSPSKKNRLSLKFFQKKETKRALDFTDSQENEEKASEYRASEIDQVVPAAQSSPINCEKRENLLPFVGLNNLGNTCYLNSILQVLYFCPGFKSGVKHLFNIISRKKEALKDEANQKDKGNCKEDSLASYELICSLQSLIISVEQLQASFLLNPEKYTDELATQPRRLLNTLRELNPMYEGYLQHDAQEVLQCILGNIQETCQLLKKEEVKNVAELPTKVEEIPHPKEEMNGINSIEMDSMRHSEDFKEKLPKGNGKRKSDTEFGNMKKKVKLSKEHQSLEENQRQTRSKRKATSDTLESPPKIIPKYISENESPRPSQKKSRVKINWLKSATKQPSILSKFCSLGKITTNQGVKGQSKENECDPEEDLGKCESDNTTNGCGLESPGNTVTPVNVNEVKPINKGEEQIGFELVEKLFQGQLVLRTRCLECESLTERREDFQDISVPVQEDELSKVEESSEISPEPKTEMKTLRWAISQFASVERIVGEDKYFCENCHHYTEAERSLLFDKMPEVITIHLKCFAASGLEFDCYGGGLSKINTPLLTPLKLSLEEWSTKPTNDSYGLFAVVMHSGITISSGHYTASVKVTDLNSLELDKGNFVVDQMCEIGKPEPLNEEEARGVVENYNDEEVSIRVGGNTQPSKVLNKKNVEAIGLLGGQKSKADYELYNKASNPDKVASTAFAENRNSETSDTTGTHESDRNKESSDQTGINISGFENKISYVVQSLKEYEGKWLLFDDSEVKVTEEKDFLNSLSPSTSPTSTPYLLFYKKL
Chain of 3',5'-cyclic-AMP phosphodiesterase 4B (Homo sapiens) (Q07343 whole entry, looked up): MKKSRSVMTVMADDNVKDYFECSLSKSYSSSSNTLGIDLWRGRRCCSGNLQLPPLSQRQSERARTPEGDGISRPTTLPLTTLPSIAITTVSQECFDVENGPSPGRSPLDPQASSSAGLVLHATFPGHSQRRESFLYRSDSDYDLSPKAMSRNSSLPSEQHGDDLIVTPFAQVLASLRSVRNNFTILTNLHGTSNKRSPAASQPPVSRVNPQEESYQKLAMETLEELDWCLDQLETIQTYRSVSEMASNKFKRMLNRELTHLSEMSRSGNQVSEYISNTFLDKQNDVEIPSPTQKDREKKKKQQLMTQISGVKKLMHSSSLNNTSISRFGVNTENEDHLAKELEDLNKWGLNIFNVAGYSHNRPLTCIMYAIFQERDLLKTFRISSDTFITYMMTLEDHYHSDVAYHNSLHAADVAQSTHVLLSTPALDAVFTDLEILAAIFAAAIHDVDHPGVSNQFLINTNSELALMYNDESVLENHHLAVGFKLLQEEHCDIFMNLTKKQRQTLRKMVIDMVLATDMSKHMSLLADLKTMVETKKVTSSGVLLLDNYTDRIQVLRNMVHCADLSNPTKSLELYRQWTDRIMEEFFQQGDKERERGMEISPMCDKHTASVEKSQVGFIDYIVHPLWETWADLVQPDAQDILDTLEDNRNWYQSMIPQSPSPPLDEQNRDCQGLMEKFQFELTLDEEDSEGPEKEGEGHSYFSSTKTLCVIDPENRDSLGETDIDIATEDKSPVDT
Chain of Cytochrome P450 2D6 (Homo sapiens) (P10635 whole entry, looked up): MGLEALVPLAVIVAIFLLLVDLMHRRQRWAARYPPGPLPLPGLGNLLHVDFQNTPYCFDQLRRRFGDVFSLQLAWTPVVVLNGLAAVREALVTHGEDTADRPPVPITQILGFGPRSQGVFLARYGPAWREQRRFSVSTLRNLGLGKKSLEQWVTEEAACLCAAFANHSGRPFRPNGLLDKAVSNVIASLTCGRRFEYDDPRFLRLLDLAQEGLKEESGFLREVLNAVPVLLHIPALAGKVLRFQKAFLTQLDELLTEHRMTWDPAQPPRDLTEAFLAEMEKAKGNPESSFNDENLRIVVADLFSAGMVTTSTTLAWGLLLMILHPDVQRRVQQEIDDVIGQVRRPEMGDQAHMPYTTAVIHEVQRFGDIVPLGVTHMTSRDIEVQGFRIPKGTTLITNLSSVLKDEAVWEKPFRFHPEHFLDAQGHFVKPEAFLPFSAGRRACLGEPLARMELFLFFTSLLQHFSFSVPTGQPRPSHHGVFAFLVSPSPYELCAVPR
Chain of Cytochrome P450 2C19 (Homo sapiens) (P33261 whole entry, looked up): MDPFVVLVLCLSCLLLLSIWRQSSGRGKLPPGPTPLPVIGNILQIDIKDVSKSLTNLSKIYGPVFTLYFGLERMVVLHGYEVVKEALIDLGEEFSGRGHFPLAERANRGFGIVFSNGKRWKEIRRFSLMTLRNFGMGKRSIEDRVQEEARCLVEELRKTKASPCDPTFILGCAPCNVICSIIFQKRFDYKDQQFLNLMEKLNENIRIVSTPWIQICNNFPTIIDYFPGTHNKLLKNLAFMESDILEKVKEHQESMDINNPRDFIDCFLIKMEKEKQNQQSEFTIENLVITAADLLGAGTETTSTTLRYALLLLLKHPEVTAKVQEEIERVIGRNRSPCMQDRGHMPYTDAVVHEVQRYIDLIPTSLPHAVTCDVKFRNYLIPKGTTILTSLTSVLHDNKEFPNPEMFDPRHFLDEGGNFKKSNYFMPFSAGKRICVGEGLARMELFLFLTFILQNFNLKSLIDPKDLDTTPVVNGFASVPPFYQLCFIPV

CN1[C@H](CC(=O)c2ccccc2)CCC[C@H]1C[C@H](O)c1ccccc1
24.7%: max response [2, 15]
active: Potency [1] 15.8 µM
29.8%: max response [2, 16]
inactive: activity change, negative = inhibition [2] 4.17% | Potency [3] | Potency [4] | Potency [5]

CCCN(CCC)C[C@@H]1CCCCN1CCNC(=O)N1c2ccccc2C(=O)Nc2cccnc21
-8.98%: max response [2, 15]
-7.53%: max response [2, 16]
active: Potency [1] 25.1 µM | Potency [11] 2.51 µM | Potency [12] 7.94 µM
inactive: Potency [6] > 46 µM | Potency [7] > 46 µM | Potency [8] | Potency [9] | Potency [10] | activity change, negative = inhibition [2] -0.0589% | Potency [3] | Potency [4] | Potency [5]

CCOC(=O)[C@H](N)/C=C(\C)CP(=O)(O)O
1.46%: max response [2, 15]
inactive: Potency [1] | Potency [7] > 46 µM | Potency [8] | Potency [13] | activity change, negative = inhibition [2] -3.23% | Potency [3] | Potency [4] | Potency [5]
-0.232%: max response [2, 16]

CCCCCCCCC(=O)NCc1cc(OC)c(O)cc1I
active: Potency [1] 12.6 µM | Potency [14] 3.16 µM
inactive: Potency [6] > 46 µM | Potency [7] > 46 µM | Potency [8] | Potency [10] | Potency [4] | Potency [5]

N[C@@H](Cn1ccc(=O)n(Cc2ccccc2C(=O)O)c1=O)C(=O)O
inactive: Potency [1] | Potency [6] > 46 µM | Potency [7] > 46 µM | Potency [8] | Potency [13] | Potency [3] | Potency [4] | Potency [5]
